The values below come from PubChem BioAssay (EPA / NIEHS).

Read-out in experiment [1]: Transforming growth factor beta 1 (TGFb1), TGFB1 (gene 7040)
Briefly: BSK_KF3CT_TGFb1: BioMAP Diversity Plus: KF3CT Assay for Transforming growth factor beta 1 (TGFb1) Biomarker Activity (AID 2283072). The following applies: primary human keratinocytes with fibroblasts; actives raise or lower the signal. The method in brief: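 ELISA quantifies TGF-b1 at 24 h post-dose in a primary human skin co-culture of keratinocytes and fibroblasts, with gain or loss judged against DMSO. Parallel SRB total-protein staining flags overt cytotoxicity.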

Read-out in experiment [2]: C-C motif chemokine 2 (Homo sapiens) (UniProt P13500)
Description: BSK_KF3CT_MCP1: BioMAP Diversity Plus: KF3CT Assay for Monocyte Chemoattractant Protein 1 (MCP1/CCL2) Biomarker Activity (AID 2283073). The following applies: primary human keratinocytes with fibroblasts; actives raise or lower the signal. In a few lines:
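Keratinocytes and foreskin fibroblasts were co-cultured, dosed with chemical, and sampled 24 h later. MCP-1 was quantified by ELISA, and the endpoint was analyzed with bidirectional fitting using DMSO as negative control.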

Read-out in experiment [3]: Matrix Metallopeptidase 9 (MMP9), MMP9 (gene 4318)
Briefly: BSK_KF3CT_MMP9: BioMAP Diversity Plus: KF3CT Assay for Matrix Metallopeptidase 9 (MMP9) Biomarker Activity (AID 2283074).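 On AC50: MMP9 protein level quantified by ELISA in the co-culture.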 The following applies: primary human keratinocytes with fibroblasts; actives raise or lower the signal. In a few lines: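 MMP-9 quantified by ELISA after 24 h chemical treatment of primary human skin keratinocyte/fibroblast co-cultures; gain or loss fitted against DMSO, with parallel SRB staining (0.1% SRB, 560 nm) for overt cytotoxicity.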

Read-out in experiment [4]: urokinase plasminogen activator (uPA), PLAU (gene 5328)
Briefly: BSK_KF3CT_uPA: BioMAP Diversity Plus: KF3CT Assay for urokinase plasminogen activator (uPA) Biomarker Activity (AID 2283075). The following applies: primary human keratinocytes with fibroblasts; actives raise or lower the signal. In a few lines:
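ELISA read-out of uPA 24 h after dosing human skin keratinocytes co-cultured with foreskin fibroblasts. Signal change fitted both ways relative to DMSO; sulforhodamine B on parallel cultures marks overt cytotoxicity.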

Read-out in experiment [5]: CD40, CD40 (gene 958)
Description: BSK_LPS_CD40: BioMAP Diversity Plus: LPS Assay for CD40 Biomarker Activity (AID 2283076). The following applies: primary human HUVEC with PBMC; actives raise or lower the signal. The method in brief: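 CD40 signal, measured by ELISA, is fitted in both directions relative to DMSO vehicle. The system is an LPS-driven human vascular primary co-culture of endothelial cells and PBMC, sampled 24 h after compound addition.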

Read-out in experiment [6]: E-selectin (Homo sapiens) (UniProt P16581)
Description: BSK_LPS_Eselectin: BioMAP Diversity Plus: LPS Assay for Eselectin Biomarker Activity (AID 2283077). The following applies: primary human HUVEC with PBMC; actives raise or lower the signal. The method in brief:
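Signal of E-selectin, detected by ELISA, served as the endpoint; cells were umbilical vein endothelium with PBMC, read 24 h after treatment. DMSO defined baseline, and both increases and decreases were fitted.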

Read-out in experiment [7]: Interleukin-8 (IL8), CXCL8 (gene 3576)
Briefly: BSK_LPS_IL8: BioMAP Diversity Plus: LPS Assay for Interleukin-8 (IL8) Biomarker Activity (AID 2283078). The following applies: primary human HUVEC with PBMC; actives raise or lower the signal. The method in brief:
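Endothelial cells and PBMC from human donors are co-cultured, treated with chemicals and LPS, then assayed for IL-8 by ELISA after 24 h. Parallel SRB staining (0.1% SRB after 10% TCA fixation, 560 nm) flags cytotoxicity.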

Experiment [8] is described as follows: BSK_LPS_SRB: Viability Assessment in the BioMAP Diversity Plus: LPS Assay (AID 2283079).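 Further: total protein by sulforhodamine B absorbance as a cytotoxicity measure; measured one day after compound addition; fitted in both directions against DMSO so loss or gain of signal counts.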 The following applies: primary human HUVEC with PBMC. In a few lines: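 Overt cytotoxicity was gauged by sulforhodamine B total-protein staining in a primary human vascular endothelial and mononuclear cell co-culture 24 h post-dosing. Activity was fitted in both directions relative to DMSO.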

Read-out in experiment [9]: Interleukin-1 alpha (IL1a), IL1A (gene 3552)
Briefly: BSK_LPS_IL1a: BioMAP Diversity Plus: LPS Assay for Interleukin-1 alpha (IL1a) Biomarker Activity (AID 2283080). The following applies: primary human HUVEC with PBMC; actives raise or lower the signal. In a few lines:
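Measured: IL-1 alpha via ELISA at 24 h in LPS-activated human umbilical vein endothelium–PBMC co-culture. Baseline: DMSO, bidirectional fitting.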

Read-out in experiment [10]: Monocyte Chemoattractant Protein-1 (MCP1), CCL2 (gene 6347)
Description: BSK_LPS_MCP1: BioMAP Diversity Plus: LPS Assay for Monocyte Chemoattractant Protein-1 (MCP1) Biomarker Activity (AID 2283081).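 On AC50: secreted MCP-1 protein quantified by ELISA in culture supernatant.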 The following applies: primary human HUVEC with PBMC; actives raise or lower the signal. The method in brief:
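LPS-stimulated HUVEC/PBMC co-culture; chemical, 24 h; MCP-1 by ELISA; bidirectional fit vs DMSO; cytotoxicity via SRB (0.1% stain, 10% TCA fix, 560 nm) in parallel wells.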

A short description of experiment [11]: BSK_LPS_PGE2: BioMAP Diversity Plus: LPS Assay for Prostaglandin E2 (PGE2) Biomarker Activity (AID 2283082). The following applies: primary human HUVEC with PBMC; actives raise or lower the signal. The method in brief: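 PGE2 release measured by ELISA in an LPS-activated co-culture of human umbilical vein endothelial cells and peripheral blood mononuclear cells, read at 24 h post-dosing. DMSO served as baseline for bidirectional curve fitting.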

Read-out in experiment [12]: Tissue Factor, F3 (gene 2152)
Briefly: BSK_LPS_TissueFactor: BioMAP Diversity Plus: LPS Assay for Tissue Factor Biomarker Activity (AID 2283084). The following applies: primary human HUVEC with PBMC; actives raise or lower the signal. In a few lines: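 In this co-culture system of umbilical vein endothelium with PBMC, stimulated with LPS, cell-surface CD142 is detected by ELISA at 24 h. Endpoint values derive from bidirectional fitting, DMSO serving as baseline.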

Read-out in experiment [13]: Tumor necrosis factor (Homo sapiens) (UniProt P01375)
Description: BSK_LPS_TNFa: BioMAP Diversity Plus: LPS Assay for Tumour Necrosis Factor alpha (TNFa) Biomarker Activity (AID 2283085).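 On AC50: TNFa protein level quantified by ELISA in the co-culture.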 The following applies: primary human HUVEC with PBMC; actives raise or lower the signal. In a few lines:
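TNFa was quantified by ELISA in LPS-activated co-cultures of human endothelial cells and PBMC, 24 h post-dosing. Both increases and decreases versus DMSO were fitted.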

Read-out in experiment [14]: Vascular cell adhesion molecule 1 (VCAM1), VCAM1 (gene 7412)
Briefly: BSK_LPS_VCAM1: BioMAP Diversity Plus: LPS Assay for Vascular cell adhesion molecule 1 (VCAM1) Biomarker Activity (AID 2283086). The following applies: primary human HUVEC with PBMC; actives raise or lower the signal. The method in brief: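 VCAM-1 quantified by ELISA in an LPS-activated co-culture of human endothelial cells and peripheral blood mononuclear cells, read 24 h post-treatment. Fitted in both directions versus DMSO; parallel SRB staining flags overt cytotoxicity.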

Read-out in a further experiment: CD38, CD38 (gene 952)
Briefly: BSK_SAg_CD38: BioMAP Diversity Plus: SAg Assay for CD38 Biomarker Activity (AID 2283087). The following applies: primary human HUVEC with PBMC; actives raise or lower the signal. The method in brief: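 CD38 quantified by ELISA (fluorescence) in a superantigen-activated endothelial cell–PBMC co-culture at 24 h post-dose. Activity fitted in both directions relative to DMSO; parallel SRB and Alamar Blue cytotoxicity read-outs.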

Read-out in experiment [15]: CD40, CD40 (gene 958)
Description: BSK_SAg_CD40: BioMAP Diversity Plus: SAg Assay for CD40 Biomarker Activity (AID 2283088). The following applies: primary human HUVEC with PBMC; actives raise or lower the signal. In a few lines: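 Fluorescence ELISA read-out of CD40 from umbilical vein endothelium plus peripheral blood mononuclear cells, sampled 24 h after dosing. Values come from bidirectional curve fitting with DMSO as baseline.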

Read-out in the next experiment: CD69, CD69 (gene 969)
Briefly: BSK_SAg_CD69: BioMAP Diversity Plus: SAg Assay for CD69 Biomarker Activity (AID 2283089). The following applies: primary human HUVEC with PBMC; actives raise or lower the signal. The method in brief: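 Values derive from bidirectional fitting relative to DMSO vehicle. Cells: umbilical vein endothelium plus peripheral blood mononuclear cells, treated 24 h before fluorescent ELISA for CD69.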

Read-out in experiment [16]: Monocyte Chemoattractant Protein-1 (MCP1), CCL2 (gene 6347)
Briefly: BSK_SAg_MCP1: BioMAP Diversity Plus: SAg Assay for Monocyte Chemoattractant Protein-1 (MCP1) Biomarker Activity (AID 2283090). The following applies: primary human HUVEC with PBMC; actives raise or lower the signal. The method in brief: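 Values derive from bidirectional fitting of ELISA-measured MCP1 against DMSO controls. Readings were taken 24 h after dosing human vascular endothelial cells co-cultured with peripheral blood mononuclear cells under superantigen stimulation.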

Read-out in experiment [17]: E-selectin (Homo sapiens) (UniProt P16581)
Description: BSK_SAg_Eselectin: BioMAP Diversity Plus: SAg Assay for Eselectin Biomarker Activity (AID 2283091). The following applies: primary human HUVEC with PBMC; actives raise or lower the signal. In a few lines: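 Primary human endothelial cells and peripheral blood mononuclear cells were co-cultured and exposed to chemical for 24 hours. E-selectin levels were then quantified by ELISA, with bidirectional curve fitting normalised to DMSO controls.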

Read-out in experiment [18]: Macrophage colony-stimulating factor (MCSF), CSF1 (gene 1435)
Description: BSK_LPS_MCSF: BioMAP Diversity Plus: LPS Assay for Macrophage colony-stimulating factor (MCSF) Biomarker Activity (AID 2283083). The following applies: primary human HUVEC with PBMC; actives raise or lower the signal. In a few lines: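 Compound is added to a human vascular primary co-culture of umbilical vein endothelium and blood mononuclear cells. After 24 h, M-CSF is quantified by ELISA. Signal changes are fitted in both directions against DMSO.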

The source made the active and inactive calls. How the source made its calls: active means hit-call score of the fitted dose curve at least 0.9, where 1 is the maximum; inactive means score below 0.9.

Sequence of E-selectin (Homo sapiens) (P16581 whole entry, looked up): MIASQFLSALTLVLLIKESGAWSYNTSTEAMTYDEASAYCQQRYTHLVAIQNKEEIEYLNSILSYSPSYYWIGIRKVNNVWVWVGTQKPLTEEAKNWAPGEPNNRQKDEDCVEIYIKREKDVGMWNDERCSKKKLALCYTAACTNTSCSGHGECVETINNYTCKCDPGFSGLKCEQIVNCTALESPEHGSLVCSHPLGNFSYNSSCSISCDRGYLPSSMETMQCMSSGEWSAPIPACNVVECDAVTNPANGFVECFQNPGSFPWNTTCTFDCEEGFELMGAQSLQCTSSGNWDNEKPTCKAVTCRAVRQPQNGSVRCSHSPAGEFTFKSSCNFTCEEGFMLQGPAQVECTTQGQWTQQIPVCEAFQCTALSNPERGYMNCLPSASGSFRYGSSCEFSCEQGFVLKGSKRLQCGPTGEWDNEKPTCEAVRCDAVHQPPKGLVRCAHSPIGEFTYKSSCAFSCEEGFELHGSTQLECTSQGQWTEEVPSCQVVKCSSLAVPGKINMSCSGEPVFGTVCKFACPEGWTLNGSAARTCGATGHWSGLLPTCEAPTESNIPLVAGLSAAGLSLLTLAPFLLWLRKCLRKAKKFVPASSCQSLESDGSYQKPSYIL
Sequence of Tumor necrosis factor (Homo sapiens) (P01375 whole entry, looked up): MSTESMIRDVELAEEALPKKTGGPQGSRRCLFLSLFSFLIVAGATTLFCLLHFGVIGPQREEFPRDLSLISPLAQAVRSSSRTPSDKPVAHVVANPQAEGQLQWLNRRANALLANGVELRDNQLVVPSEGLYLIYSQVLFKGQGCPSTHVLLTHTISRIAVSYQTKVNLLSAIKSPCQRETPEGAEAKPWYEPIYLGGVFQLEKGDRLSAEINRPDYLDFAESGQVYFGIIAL

On to `CC(C)(C)c1cc(C(C)(C)C)c(O)c(C(C)(C)C)c1`, for which the outcome in experiment [1] was “inactive”; in [2], “inactive”; in experiment [4], “inactive”; with CD40, CD40 (gene 958) [5], “inactive”; in experiment [6], “inactive”; in experiment [7], “inactive”. Besides, the outcome in experiment [8], in experiment [9], in [10], in [11], in experiment [13] and in experiment [14] was inactive. The outcome is “inactive” with CD38, CD38 (gene 952); “inactive” in the experiment with CD40, CD40 (gene 958) [15]; “inactive” in the experiment with CD69, CD69 (gene 969); “inactive” in [16]; “inactive” in experiment [17]. For the same compound, the AC50 (in general, the concentration at which the activity in the assay is half-maximal) in [3] was 36.2 µM (active); in experiment [12], 20 µM (active).

As for `OC1CCCCC1`, the outcome in experiment [1] is “inactive”; in [2], “inactive”; in experiment [3], “inactive”; in experiment [4], “inactive”; with CD40, CD40 (gene 958) [5] it was “inactive”; in [7], “inactive”. The result in [8], in [9], in experiment [10], in experiment [11], in [18] and in experiment [12] was inactive. Besides, the outcome in [13] was “inactive”; in the experiment with CD38, CD38 (gene 952), “inactive”; in the experiment with CD40, CD40 (gene 958) [15], “inactive”; with CD69, CD69 (gene 969), “inactive”; in experiment [16] it was “inactive”; in experiment [17] it was “inactive”.

Consider `C#C[C@]1(O)CC[C@H]2[C@@H]3CCC4=CC(=O)CC[C@@H]4[C@H]3CC[C@@]21C`, for which the outcome in [1] is “inactive”; in experiment [2] it was “inactive”; in experiment [3], “inactive”; in [4], “inactive”; in the experiment with CD40, CD40 (gene 958) [5] it was “inactive”; in experiment [9] it was “inactive”. The outcome in experiment [12] was “inactive”; with CD69, CD69 (gene 969), “inactive”; in [17] it was “inactive”. Moreover, the AC50 is 4.87 µM (active) in experiment [7]; 5.96 µM (active) in experiment [8]; 8.06 µM (active) in [10]; 20 µM (active) in experiment [11]; 6.38 µM (active) in experiment [18]; 4.11 µM (active) in experiment [13]. Besides, the AC50 in experiment [14] is 8.21 µM (active); with CD38, CD38 (gene 952), 7.1 µM (active); in the experiment with CD40, CD40 (gene 958) [15], 5.45 µM (active); in experiment [16], 5.76 µM (active).
